Laboratory results reported in the supplement of paper PMC13380429.

Columns and labels:
[1] = test system: Vero E6 infected with SARS-CoV-2; experiment: morphology score (similarity to uninfected cells); higher = more like uninfected cells; conditions: 24 h
[2] = test system: Vero E6 infected with SARS-CoV-2; experiment: SARS-CoV-2 infection rate relative to infected DMSO; higher = more infection, active = 60 or less; conditions: 24 h

CN1CCN(C(=O)O[C@H]2c3nccnc3C(=O)N2c2ccc(Cl)cn2)CC1 (10 µM)
morphology score [1]: -0.0495
SARS-CoV-2 infection rate [2]: 108% (inactive)

CC(=C(CCO)SSCC1CCCO1)N(C=O)Cc1cnc(C)nc1N (stereo in doubt) [fursultiamine] (10 µM)
morphology score [1]: 0.0723
SARS-CoV-2 infection rate [2]: 110% (inactive)

CCC(C)C(C(=O)OCC[N+](C)(CC)CC)c1ccccc1 (configuration not stated) [valethamate] (10 µM)
morphology score [1]: 0.0952
SARS-CoV-2 infection rate [2]: 95% (inactive)

CC(C)(C)c1ccc(CN2CCN(C(c3ccccc3)c3ccc(Cl)cc3)CC2)cc1 (configuration not stated) [buclizine] (10 µM)
morphology score [1]: 0.307
SARS-CoV-2 infection rate [2]: 90.5% (inactive)

O=C(O)c1ccc(S(=O)(=O)N(Cl)Cl)cc1 [halazone] (10 µM)
morphology score [1]: 0.13
SARS-CoV-2 infection rate [2]: 95% (inactive)

CN1CCC(=C2c3ccccc3Sc3ccccc32)CC1 [pimethixene] (10 µM)
morphology score [1]: 0.373
SARS-CoV-2 infection rate [2]: 85.5% (inactive)

O=C(Nc1ccccc1)Nc1ccc(-c2ccc(C(=O)[C@@H]3CCC[C@@H]3C(=O)O)cc2)cc1 (10 µM)
morphology score [1]: 0.202
SARS-CoV-2 infection rate [2]: 102% (inactive)

O=C(CCCN1CCN(c2ccccn2)CC1)c1ccc(F)cc1 [azaperone] (10 µM)
morphology score [1]: 0.13
SARS-CoV-2 infection rate [2]: 83% (inactive)

NNC(=O)CN1C(=O)CN=C(c2ccccc2)c2cc(Br)ccc21 [gidazepam] (10 µM)
morphology score [1]: 0.101
SARS-CoV-2 infection rate [2]: 100% (inactive)

O=C(NOCCO)c1cc(CN2OCCCC2=O)c(F)c(F)c1Nc1ccc(I)cc1F (0.833333 µM)
morphology score [1]: -0.175
SARS-CoV-2 infection rate [2]: 96.5% (inactive)

COc1ccc(-c2nc3cc(C4=NNC(=O)CC4C)ccc3[nH]2)cc1 (configuration not stated) [pimobendan] (10 µM)
morphology score [1]: 0.129
SARS-CoV-2 infection rate [2]: 94% (inactive)
